Compounds without any hit were thinned out: in the full panel of roughly 83,000, 20% have a hit.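 Cell lines were cultured in 96-well plates, exposed to a single compound concentration, and assessed for percent growth 48 hours later.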 Unmarked numbers belong to inactive results. Calls of active or inactive are those of the source. The calls were made as follows: active = growth percent below 10; inactive = the rest.

The assay concerns MDA-MB-468 breast. The assay is described as follows: NCI-60 one-dose screen, 48 h (100 = growth as untreated, 0 = no growth, -100 = all killed). As to conditions: 10 µM unless noted.
In the case of `COc1cccc2nc(Nc3ccc(NC(=O)c4ccc5ncccc5c4)cc3)ccc12`, the growth was 88.9%.

Consider `C=CCn1c(SCC(=O)Nc2cccc(C(=O)/C=C/c3ccc(OC)c(OC)c3)c2)nc2ccccc2c1=O`, for which the growth is 80.9%.

As to `Cc1ccc(-c2c(-c3ccccc3)c(=O)oc3ccc(C)cc23)cc1`, the growth is 97.3%.

Take `COc1ccc(/C=C2\CCCC3=C2NC(N)=NC3c2ccc(OC)cc2)cc1` (stereo not given): the growth is -5.61% (active).

Turning to `ClCCn1cnc2c(SCc3ccccc3)ncnc21`, the growth is 74.8%.

Regarding `COc1cccc(-c2[nH]c(=S)ncc2C(=O)c2ccccc2)c1`, the growth is 59.4%.

As to `O=C(Nc1cccc(Cn2c(=O)[nH]c3ccc(Oc4ncccn4)cc3c2=O)c1)c1ccc(Cl)cc1`, the growth was 16.8%.

Consider `C/C(=C(/c1ccccc1)c1ccc(OCC(O)CN2CCOCC2)cc1)c1ccccc1` (stereo not given), for which the growth is 85.1%.

`O=C1CCC/C=C\C[C@H]2C=CC(=O)/C2=C/C[C@H](C/C=C\CC(F)(F)F)O1`: the growth was -46.5% (active).

With `CCNCCNc1cc(-c2ccc(C#N)cc2)c(C#N)c2nc3ccccc3n12`, the growth was -14.1% (active).

Consider `CC1=NNC(=O)C1CCC(=O)N/N=C(\C)c1ccc2ccccc2c1` (stereo not given), for which the growth was 119%.

Consider `COc1ccc(-c2cc(Cc3cccs3)c(=O)n(Cn3cncn3)n2)cc1`, for which the growth was 102%.

With `O=C1c2ccccc2C2N1CCC1CCc3ccccc3N12` (stereo not given), the growth was 95.1%.

For `COc1ccc(-c2nn(-c3ccccc3)cc2/C=C/C(=O)OCc2cn(-c3ccc(F)c(Cl)c3)nn2)cc1`, the growth is 72.2%.

In the case of `CC(C)(C)c1cc(O)c(O)c(C(C)(C)C)c1`, the growth is 40.4%.

`COc1cc(C(c2c[nH]c3ccccc23)N2CCCC2)ccc1OCc1ccccc1` (stereo not given): the growth is 53.9%.

As to `O=C1C=C(O)C(=O)C(CC2=C(O)C(=O)C=C(O)C2=O)=C1O`, the growth was 98.7%.

As to `C=C(C)[C@@H]1CC[C@]2(C(=O)O)CC[C@]3(C)[C@H](CC[C@@H]4[C@@]5(C)C/C(=C/c6ccccn6)C(=O)C(C)(C)[C@@H]5CC[C@]43C)[C@@H]12`, the growth was 9.64% (active).

As to `CCN(CC)CCC(C(=O)O)(c1ccccc1)c1ccccc1`, the growth is 120%.

`COc1nc2c(cc1S(=O)(=O)c1ccccc1)CCc1c-2cnn1Cc1ccccc1`: the growth is 45.7%.

Consider `Cc1cc(C)c(NC(=O)c2sc3nc4c(cc3c2N)CCCC4)c(C)c1`, for which the growth is 47.9%.

Take `CC(=O)N1N=C(c2ccc(-n3ccc(C(F)(F)F)n3)c(F)c2)CC1c1ccc[nH]1` (stereo not given): the growth is 117%.

With `Cn1cc(-c2nc(N)nnc2-c2c[nH]c3ccc(Br)cc23)c2cc(Br)ccc21`, the growth is 6.33% (active).

On to `CC(=O)OCCC/C(=C/c1cc2ccccc2c2ccccc12)[N+](=O)[O-]`, for which the growth was -69% (active).

As to `COc1ccc(CNc2c3ccccc3nc3ccc(OC)cc23)cc1`, the growth was -14.7% (active).

Consider `CCCCOc1ccc(NC(=O)n2nc(NC(C)=O)c3cc(NC(C)=O)ccc32)cc1`, for which the growth was 111%.

Regarding `COc1cccc(-n2cc(-c3nc(Cl)c4ccccc4n3)nn2)c1`, the growth is 117%.

`Cc1c2c(cc[n+]1Cc1ccccc1)c1ccc(OCc3ccccc3)cc1n2Cc1ccccc1`: the growth is -42.3% (active).

As for `Brc1ccc(C2CC(c3cccc(Nc4ccncc4)c3)=NN2c2ccccc2)cc1` (stereo not given), the growth is 78.2%.

Take `Cn1cc(-c2nn3cc(-c4cccnc4)nc3s2)c2ccccc21`: the growth is -2.67% (active).

`O=C(Nc1cccc(-n2cc(-c3ccncc3)c(-c3ccc(O)c(Cl)c3)n2)c1)c1cccc(C(F)(F)F)c1`: the growth is 34.3%.

As to `CC(=O)Nc1ccc2oc(=O)ccc2c1`, the growth was 83%.

For the molecule `CCCCCOC(=O)Nc1nc(=O)n(C2O[C@H](C)[C@@H](O)[C@H]2O)cc1F` (stereo not given in full), the growth was 99.1%.

In the case of `CN(C)S(=O)(=O)c1ccc(-c2nc(C(Cl)Cl)nc3cc(-c4ccccc4)nn23)cc1`, the growth was 60.7%.

As for `CC12CCC3C4(C)COC(c5ccccc5Cl)OC4CCC3(C)C1CC(C1=CCOC1=O)O2` (stereo not given), the growth was 24.9%.

With `CCOC(=O)c1ccc2c(c1)nc(-c1ccccc1)n2C1CCCCC1`, the growth is 118%.

Turning to `Cc1[nH]c(-c2nc3ccccc3[nH]2)c(C)c1C(=O)N1CCOCC1`, the growth was 91.6%.

Consider `CC(=O)c1ccc(NC(=O)CSc2nnc(-c3cc(-c4ccc(C)cc4)nc4ccccc34)o2)cc1`, for which the growth was 95.4%.

Turning to `Nc1cccc(C(=O)Nc2ccc3c(O)c(N=Nc4ccc(N=Nc5ccc(S(=O)(=O)O)cc5)cc4)c(S(=O)(=O)O)cc3c2)c1`, the growth is 113%.

As for `CC(C)n1nc(C#Cc2cccc(O)c2)c2c(N)ncnc21`, the growth is -44.2% (active).
